PubChem BioAssay (NCATS)
Several values for one entry are separate records, joined by “and”; a condition that tells them apart may be missing. Equal entries are not always repeated. Results filed as inconclusive are left out. A call without a number means that no potency is given here. More than one record can exist for a structure, and the calls need not agree. Activity calls are given as the source filed them. Unless noted, calls come from the whole dose curve; as a rule, active = well fitted curve in the direction sought with a large enough effect; inconclusive = small, poorly fitted or top-dose-only effect, or another doubt; inactive = no such curve, though single readings can be large; an effect the other way counts as inactive or inconclusive.

Key:
[1] = biological target: Beta-2 adrenergic receptor (Homo sapiens) (UniProt P07550); assay: qHTS validation assay of beta-arrestin-biased ligands of beta2-adrenergic receptor (AID 485366)
Sequence of Beta-2 adrenergic receptor (Homo sapiens) (P07550 whole entry, looked up): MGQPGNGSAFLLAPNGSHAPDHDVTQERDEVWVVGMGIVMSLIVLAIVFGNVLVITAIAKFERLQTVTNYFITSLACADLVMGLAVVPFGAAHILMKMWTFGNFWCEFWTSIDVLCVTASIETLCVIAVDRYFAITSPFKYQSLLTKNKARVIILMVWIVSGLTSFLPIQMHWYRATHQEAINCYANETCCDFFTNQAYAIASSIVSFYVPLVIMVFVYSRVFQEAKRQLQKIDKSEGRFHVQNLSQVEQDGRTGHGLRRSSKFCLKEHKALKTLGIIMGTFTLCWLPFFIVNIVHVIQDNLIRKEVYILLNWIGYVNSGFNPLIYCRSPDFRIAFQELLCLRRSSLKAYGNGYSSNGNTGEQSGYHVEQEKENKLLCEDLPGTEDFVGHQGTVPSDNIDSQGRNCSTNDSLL
How it was run: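 qHTS, Tango cells, 1500 cells/well, DMEM + 1% FBS. Cpd 18 hr at 37 degrees C. Luciferin/ATP/CoA detection mix, 15 min RT, luminescence read. %Activity from corrected signal; CRC fit, curve class.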

[2] = Quantitative high throughput screen for delayed death inhibitors of the malarial parasite plastid, 96 hour incubation (AID 488745); note: nearly all actives have a fitted effect of over 70% in size; note: potency is the fitted concentration of half-maximal effect
How it was run: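 Two-generation (96 h) exposure of luciferase-reporter P. falciparum in erythrocytes, 2% hematocrit, 0.1% parasitemia final, 37 C, 5% CO2, RPMI 1640 with 0.5% Albumax. Growth inhibition scored by reduced luminescence.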

[3] = Quantitative high throughput screen for delayed death inhibitors of the malarial parasite plastid, 48 hour incubation (AID 488752); note: nearly all actives have a fitted effect of over 65% in size; note: potency is the fitted concentration of half-maximal effect
How it was run: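 Cultures: infected erythrocytes at final 2% hematocrit and 0.1% parasitemia in Albumax-supplemented RPMI. Parasites express integrated firefly luciferase. Incubation with compound lasts 48 h before luminescent detection of remaining reporter activity.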

[4] = biological target: Thioredoxin reductase 1, cytoplasmic (Rattus norvegicus) (UniProt O89049); assay: qHTS Assay for Substrates of Mammalian Selenoprotein Thioredoxin Reductase 1 (TrxR1) (AID 488772);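 note: series mostly up to about 57 µM; a drop in NADPH fluorescence below the no-compound background marks a TrxR1 substrate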
Sequence of Thioredoxin reductase 1, cytoplasmic (Rattus norvegicus) (O89049 whole entry, looked up): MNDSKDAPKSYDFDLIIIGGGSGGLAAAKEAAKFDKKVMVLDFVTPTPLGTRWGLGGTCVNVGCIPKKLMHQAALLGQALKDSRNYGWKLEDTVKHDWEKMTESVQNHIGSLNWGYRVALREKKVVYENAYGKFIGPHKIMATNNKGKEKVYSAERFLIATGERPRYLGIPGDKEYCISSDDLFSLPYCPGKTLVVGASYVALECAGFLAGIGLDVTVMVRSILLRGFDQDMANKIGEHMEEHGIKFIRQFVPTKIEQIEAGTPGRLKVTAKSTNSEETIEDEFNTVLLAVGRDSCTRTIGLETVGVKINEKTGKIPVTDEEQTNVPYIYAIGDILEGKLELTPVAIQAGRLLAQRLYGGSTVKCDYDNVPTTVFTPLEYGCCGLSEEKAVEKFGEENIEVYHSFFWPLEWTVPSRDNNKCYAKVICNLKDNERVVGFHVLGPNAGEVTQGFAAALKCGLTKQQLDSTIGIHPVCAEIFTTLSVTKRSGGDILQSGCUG
How it was run: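 In this dual-purpose format, potential substrates are identified from the first fluorescence read after selenite addition, not from the 8-minute delta. Rat enzyme is preincubated with NADPH and then with compound at ~22 deg C.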

[5] = biological target: Thioredoxin reductase 1, cytoplasmic (Rattus norvegicus) (UniProt O89049); assay: qHTS Assay for Inhibitors of Mammalian Selenoprotein Thioredoxin Reductase 1 (TrxR1) (AID 488773); details: Potency: inhibition; note: nearly all actives have a fitted effect of over 40% in size; note: potency is the fitted concentration of half-maximal effect
How it was run: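 Inhibition is scored from the loss of NADPH fluorescence between first and last reads of an 8-min kinetic run. Selenite (400 uM) was the substrate, added after 15 min compound preincubation at room temperature.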

[6] = biological target: Flap endonuclease 1 (Homo sapiens) (UniProt P39748); assay: qHTS Validation Assay for the Inhibitors of Human Flap endonuclease 1 (FEN1) (AID 488816); note: potency is the fitted concentration of half-maximal effect
Sequence of Flap endonuclease 1 (Homo sapiens) (P39748 whole entry, looked up): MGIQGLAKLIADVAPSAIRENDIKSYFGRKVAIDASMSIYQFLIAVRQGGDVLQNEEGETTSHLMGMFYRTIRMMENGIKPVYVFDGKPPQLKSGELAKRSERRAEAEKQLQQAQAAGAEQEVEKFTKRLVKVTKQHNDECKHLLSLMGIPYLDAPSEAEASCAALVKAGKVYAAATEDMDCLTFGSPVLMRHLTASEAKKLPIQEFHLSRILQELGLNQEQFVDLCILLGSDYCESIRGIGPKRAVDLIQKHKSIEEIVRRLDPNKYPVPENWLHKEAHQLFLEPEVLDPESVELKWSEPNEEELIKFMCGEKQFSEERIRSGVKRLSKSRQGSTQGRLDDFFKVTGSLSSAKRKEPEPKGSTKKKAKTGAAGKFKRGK
How it was run: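 Enzyme reagent 10 nM; cpds pinned; 15 min RT preinc.; substrate 50 nM final; reads t=0 and 15 min; no-enzyme buffer wells as neg. control; normalized data, 4-parameter Hill fit.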

[7] = biological target: M-phase phosphoprotein 8 (Homo sapiens) (UniProt Q99549); assay: qHTS Validation Assay for Inhibitors for MPP8 Chromodomain Interactions with Methylated Histone Tails (AID 488949); note: nearly all actives have a fitted effect of over 55% in size; note: potency is the fitted concentration of half-maximal effect
Sequence of M-phase phosphoprotein 8 (Homo sapiens) (Q99549 whole entry, looked up): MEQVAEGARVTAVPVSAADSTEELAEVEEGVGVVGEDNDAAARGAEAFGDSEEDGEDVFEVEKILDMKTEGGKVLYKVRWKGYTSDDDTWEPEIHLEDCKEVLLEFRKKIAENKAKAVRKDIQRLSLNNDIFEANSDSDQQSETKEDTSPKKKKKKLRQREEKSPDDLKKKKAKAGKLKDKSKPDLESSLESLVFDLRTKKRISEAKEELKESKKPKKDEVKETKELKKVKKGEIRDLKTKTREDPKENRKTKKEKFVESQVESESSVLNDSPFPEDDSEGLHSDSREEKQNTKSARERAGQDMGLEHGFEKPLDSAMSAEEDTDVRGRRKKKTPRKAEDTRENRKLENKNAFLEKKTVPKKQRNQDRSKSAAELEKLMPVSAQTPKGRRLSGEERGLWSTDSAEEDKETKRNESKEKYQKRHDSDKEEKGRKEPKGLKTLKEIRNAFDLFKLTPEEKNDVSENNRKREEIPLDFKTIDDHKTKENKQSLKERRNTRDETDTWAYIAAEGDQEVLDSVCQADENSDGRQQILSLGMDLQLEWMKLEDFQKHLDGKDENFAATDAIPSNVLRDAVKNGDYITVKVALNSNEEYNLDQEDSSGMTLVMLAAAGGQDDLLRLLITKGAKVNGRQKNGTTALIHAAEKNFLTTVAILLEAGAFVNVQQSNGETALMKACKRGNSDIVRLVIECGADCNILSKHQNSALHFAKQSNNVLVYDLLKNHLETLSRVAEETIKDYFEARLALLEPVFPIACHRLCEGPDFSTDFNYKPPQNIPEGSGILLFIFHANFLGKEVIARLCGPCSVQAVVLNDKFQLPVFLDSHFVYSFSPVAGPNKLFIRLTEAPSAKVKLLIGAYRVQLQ
How it was run: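 AlphaScreen proximity signal from streptavidin donor and Ni-chelate acceptor beads (10 ug/mL each) reported binding of MPP8 to trimethyl-K9 H3(1-18) peptide, both at 50 nM. The complex formed 30 min before a 30 min compound exposure at room temperature, in PBS pH 7.4.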

[8] = biological target: Chromobox protein homolog 1 (Homo sapiens) (UniProt P83916); assay: qHTS Validation Assay for Inhibitors of HP1-beta Chromodomain Interactions with Methylated Histone Tails (AID 488953); note: nearly all actives have a fitted effect of over 50% in size; note: potency is the fitted concentration of half-maximal effect
Sequence of Chromobox protein homolog 1 (Homo sapiens) (P83916 whole entry, looked up): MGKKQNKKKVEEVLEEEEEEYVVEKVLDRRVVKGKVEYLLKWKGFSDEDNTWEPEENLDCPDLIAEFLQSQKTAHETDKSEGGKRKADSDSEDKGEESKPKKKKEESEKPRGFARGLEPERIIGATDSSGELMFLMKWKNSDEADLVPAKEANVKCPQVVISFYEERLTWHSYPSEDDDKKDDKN
How it was run: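 Compounds pinned into a preassembled complex of HP1-beta and trimethyl-K9 histone H3(1-18) biotin peptide (50 nM each; PBS pH 7.4, 0.01% Tween-20). After 30 min, bead-based AlphaScreen detection followed.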

[9] = biological target: Transient receptor potential cation channel subfamily V member 1 (Homo sapiens) (UniProt Q8NER1); assay: HTS Assay for Compounds that Act as Enhancers of the Vanilloid Receptor 1 (AID 488979)
Sequence of Transient receptor potential cation channel subfamily V member 1 (Homo sapiens) (Q8NER1 whole entry, looked up): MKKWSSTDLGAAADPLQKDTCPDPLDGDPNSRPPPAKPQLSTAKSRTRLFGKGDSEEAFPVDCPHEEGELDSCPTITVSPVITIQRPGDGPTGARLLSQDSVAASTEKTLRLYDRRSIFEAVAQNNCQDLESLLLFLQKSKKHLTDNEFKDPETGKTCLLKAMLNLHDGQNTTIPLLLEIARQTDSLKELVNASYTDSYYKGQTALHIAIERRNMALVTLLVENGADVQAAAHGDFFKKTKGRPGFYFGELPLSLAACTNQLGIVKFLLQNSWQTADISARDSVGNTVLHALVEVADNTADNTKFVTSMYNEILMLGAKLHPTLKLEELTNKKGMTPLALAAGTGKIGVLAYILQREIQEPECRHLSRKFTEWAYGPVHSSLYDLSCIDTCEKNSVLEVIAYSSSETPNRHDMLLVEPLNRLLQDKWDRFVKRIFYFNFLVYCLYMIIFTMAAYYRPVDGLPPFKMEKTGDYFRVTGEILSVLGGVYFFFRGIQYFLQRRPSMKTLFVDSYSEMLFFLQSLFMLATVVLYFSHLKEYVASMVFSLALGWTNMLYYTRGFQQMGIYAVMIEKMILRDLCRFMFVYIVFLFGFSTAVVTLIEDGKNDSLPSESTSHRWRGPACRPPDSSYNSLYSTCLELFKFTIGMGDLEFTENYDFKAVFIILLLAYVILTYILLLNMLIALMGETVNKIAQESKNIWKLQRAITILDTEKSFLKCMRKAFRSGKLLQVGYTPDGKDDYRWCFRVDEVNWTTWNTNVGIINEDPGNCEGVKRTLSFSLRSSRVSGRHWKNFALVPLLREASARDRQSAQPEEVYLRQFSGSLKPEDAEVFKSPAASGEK
How it was run: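 TRPV1 cells loaded with Fluo-8 calcium dye; compound added and Ca2+ signal (ex 480/em 520 nm) followed 3 min, then capsaicin at EC20 added and read 2 more min to detect enhancement.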

[10] = biological target: D(1A) dopamine receptor (Homo sapiens) (UniProt P21728); assay: HTS Assay for Allosteric Agonists of the Human D1 Dopamine Receptor: Primary Screen for Agonists (AID 488981)
Sequence of D(1A) dopamine receptor (Homo sapiens) (P21728 whole entry, looked up): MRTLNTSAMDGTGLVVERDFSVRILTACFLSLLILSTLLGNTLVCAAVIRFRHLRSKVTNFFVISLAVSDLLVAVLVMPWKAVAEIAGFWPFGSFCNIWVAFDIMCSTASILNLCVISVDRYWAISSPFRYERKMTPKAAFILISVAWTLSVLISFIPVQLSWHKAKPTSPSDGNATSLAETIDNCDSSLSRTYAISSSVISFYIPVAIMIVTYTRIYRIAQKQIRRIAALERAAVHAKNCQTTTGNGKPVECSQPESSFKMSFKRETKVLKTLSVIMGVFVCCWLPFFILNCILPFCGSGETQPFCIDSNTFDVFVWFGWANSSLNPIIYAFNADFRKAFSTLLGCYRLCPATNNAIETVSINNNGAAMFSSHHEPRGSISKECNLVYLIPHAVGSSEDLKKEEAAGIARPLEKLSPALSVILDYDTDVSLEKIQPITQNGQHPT
How it was run: (§1)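 Tetracycline-induced HEK293 Trex D1 cells with forced coupling to calcium, loaded with no-wash calcium dye; kinetic fluorescence read 180 s after compound addition for agonism, then a further 180 s after an EC20 dopamine challenge for potentiation.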

[11] = biological target: D(1A) dopamine receptor (Homo sapiens) (UniProt P21728); assay: HTS Assay for Allosteric Agonists of the Human D1 Dopamine Receptor: Primary Screen for Potentiators (AID 488982); note: potency is the fitted concentration of half-maximal effect
How it was run: as §1

[12] = biological target: D(1A) dopamine receptor (Homo sapiens) (UniProt P21728); assay: HTS Assay for Allosteric Agonists of the Human D1 Dopamine Receptor: Primary Screen for Antagonists (AID 488983);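 note: calcium flux response to an EC80 dopamine challenge measured with no-wash dye; nearly all actives have a fitted effect of over 65% in size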; note: potency is the fitted concentration of half-maximal effect
How it was run: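 In this primary screen, compounds are applied to calcium-dye-loaded HEK293 T-REx cells with force-coupled D1 expression induced overnight at 30 C. An EC80 of dopamine follows the 180 s compound phase, and calcium is monitored for a further 180 s.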

[13] = Validation screen for small molecules that induce genotoxicity in human embryonic kidney (HEK293T) cells expressing luciferase-tagged ELG1 (AID 493106)
How it was run: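 In this validation screen, increased ELG1-luciferase signal flags compounds causing genetic stress. HEK293T reporter cells are treated 16 hr (37 °C, 5% CO2), developed with ONE-Glo for 30 min at room temperature, and imaged on a CCD-based reader.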

[14] = biological target: ATPase family AAA domain-containing protein 5 (Homo sapiens) (UniProt Q96QE3); assay: Validation screen for small molecules that inhibit ELG1-dependent DNA repair in human embryonic kidney (HEK293T) cells expressing luciferase-tagged ELG1 (AID 493107); note: nearly all actives have a fitted effect of over 70% in size; note: potency is the fitted concentration of half-maximal effect
How it was run: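 Compounds reducing 5-fluorouridine-driven ELG1-luciferase signal in HEK293T cells were scored; exposure lasted 16 hr at 37 °C with luminescence detected via ONE-Glo.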

[15] = biological target: Thyrotropin-releasing hormone receptor (Homo sapiens) (UniProt P34981); assay: qHTS for Small Molecule Agonists and Allosteric Enhancers of Human TRH Receptor: Validation Screen for Agonists (AID 493127;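 active = calcium activation more than 3 SD above the typical response in the agonist read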;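 note: intracellular calcium rise by fluo-8 fluorescence before TRH EC20 addition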); details: TRH receptor agonist cell assay; at 2 µM; stronger effect = higher value
Sequence of Thyrotropin-releasing hormone receptor (Homo sapiens) (P34981 whole entry, looked up): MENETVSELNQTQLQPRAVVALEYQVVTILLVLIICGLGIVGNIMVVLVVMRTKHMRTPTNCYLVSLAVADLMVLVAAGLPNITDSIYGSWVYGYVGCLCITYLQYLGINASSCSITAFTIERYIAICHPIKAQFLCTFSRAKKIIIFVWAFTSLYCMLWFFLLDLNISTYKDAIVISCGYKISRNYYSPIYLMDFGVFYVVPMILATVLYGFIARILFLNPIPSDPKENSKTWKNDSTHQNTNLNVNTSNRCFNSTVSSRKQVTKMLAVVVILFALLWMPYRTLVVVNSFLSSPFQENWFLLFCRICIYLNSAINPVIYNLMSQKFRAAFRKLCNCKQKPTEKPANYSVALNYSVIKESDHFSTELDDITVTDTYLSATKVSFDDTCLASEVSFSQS
How it was run: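 Kinetic fluorescence assay of agonist-induced calcium release: overnight-plated TRHR cells, room-temperature fluo-8 loading, baseline then compound addition with per-second reads.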

[16] = biological target: Methanococcus maripaludis chaperonin (MmCpn) (UniProt Q6LX38); assay: High-Throughput Screening for Modulators of Cytosolic Chaperonin Activity: MmCpn Primary Screen (AID 488978);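 note: 50 nM MmCpn enzyme hydrolysing 30 µM ATP at 37 °C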
How it was run: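 ATPase activity of 50 nM MmCpn was assayed with 30 uM ATP, 10 minutes at 37C, after a 5 min compound preincubation at room temperature. ADP production was read as HTRF emission at 590 and 665 nm.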

[17] = biological target: Thyrotropin receptor (Homo sapiens) (UniProt P16473); assay: qHTS Assay for Antagonists of the Thyroid Stimulating Hormone Receptor (AID 488980); note: series mostly up to about 58 µM
Sequence of Thyrotropin receptor (Homo sapiens) (P16473 whole entry, looked up): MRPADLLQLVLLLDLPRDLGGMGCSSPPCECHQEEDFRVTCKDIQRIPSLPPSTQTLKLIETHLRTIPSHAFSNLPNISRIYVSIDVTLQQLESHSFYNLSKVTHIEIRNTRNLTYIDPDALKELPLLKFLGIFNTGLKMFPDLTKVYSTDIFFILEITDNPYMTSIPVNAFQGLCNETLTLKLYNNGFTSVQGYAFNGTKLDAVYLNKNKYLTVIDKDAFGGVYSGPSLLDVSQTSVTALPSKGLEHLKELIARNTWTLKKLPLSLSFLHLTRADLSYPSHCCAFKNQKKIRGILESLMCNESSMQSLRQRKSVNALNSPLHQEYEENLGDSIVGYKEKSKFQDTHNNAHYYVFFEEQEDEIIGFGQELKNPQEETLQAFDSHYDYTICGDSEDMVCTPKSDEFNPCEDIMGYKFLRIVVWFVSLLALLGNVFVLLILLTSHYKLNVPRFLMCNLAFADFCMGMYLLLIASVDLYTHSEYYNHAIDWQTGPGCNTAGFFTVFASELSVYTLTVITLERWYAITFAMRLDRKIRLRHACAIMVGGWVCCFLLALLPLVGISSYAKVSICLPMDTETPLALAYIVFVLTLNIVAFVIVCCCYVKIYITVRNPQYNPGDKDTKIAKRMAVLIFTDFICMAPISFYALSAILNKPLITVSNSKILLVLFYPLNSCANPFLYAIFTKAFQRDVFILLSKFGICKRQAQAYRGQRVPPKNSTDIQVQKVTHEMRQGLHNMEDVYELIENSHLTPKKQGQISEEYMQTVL
How it was run: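 Inhibition of cAMP raised by EC80 TSH (4 nM final) was read by HTRF, with lysate cAMP competing against cAMP-d2 for cryptate antibody after 30 min at room temperature. The cells were transfected HEK293 held in phosphodiesterase inhibitor RO 20-1724 at 70 uM.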

[18] = biological target: ATP-dependent 6-phosphofructokinase (Trypanosoma brucei brucei) (UniProt O15648); assay: qHTS Assay to Find Inhibitors of T. brucei phosphofructokinase: hit validation (AID 492961);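 note: luminescence reports ADP formed as PFK phosphorylates fructose-6-phosphate with ATP; series mostly up to about 51 µM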
How it was run: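 Compounds titrated; %activity normalized to 0x and 1x enzyme controls, curve-fitted. Readout: ADP-Glo luminescence after 45 min room-temperature reaction of 1.25 nM PFK, 0.1 mM ATP, 0.5 mM F6P, pH 8.0.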

[19] = biological target: Tyrosyl-DNA phosphodiesterase 1 (Homo sapiens) (UniProt Q9NUW8); assay: Confirmation Assay for Inhibitors of Tyrosyl-DNA Phosphodiesterase (TDP1) (AID 489007); details: recombinant human TDP1 enzymatic activity, dose-response; note: potency is the fitted concentration of half-maximal effect; nearly all actives have a fitted effect of over 40% in size
How it was run: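 Loss of AlphaScreen signal reports Tdp1 cleavage of a dual-labelled DNA substrate. Conditions: 1 nM E. coli-derived enzyme, 15 nM substrate, 15 min compound preincubation, 5 min reaction, 10 min bead incubation, all at room temperature.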

SMILES	outcome [1]	Potency [2]	Potency [3]	outcome [4]	Potency [5]	Potency [6]	Potency [7]	Potency [8]	outcome [9]	Potency [10]	Potency [11]	Potency [12]	Potency [13]	Potency [14]	activation [15]	outcome [16]	outcome [17]	outcome [18]	Potency [19]
N[C@@H](CCCC(=O)O)C(=O)O	inactive	inactive	inactive	inactive	inactive	inactive	inactive	inactive	inactive	inactive	inactive	inactive	inactive	inactive	0.75% (inactive)	–	–	–	–
C/C(=C\c1ccc(C(=O)O)cc1)c1ccc2c(c1)C(C)(C)CCC2(C)C	inactive	inactive	inactive	inactive	–	inactive	inactive	inactive	inactive	inactive	inactive	–	–	inactive	-6% (inactive)	inactive	inactive	–	–
Nc1ccc(-c2nc3ccc(-c4nc5ccc(N)cc5[nH]4)cc3[nH]2)cc1	inactive	0.262 µM (active)	0.415 µM (active)	inactive	inactive	21.2 µM (active)	44.7 µM (active) and 26.7 µM (active)	39.8 µM (active)	inactive	inactive	inactive	inactive	inactive	–	1% (inactive)	–	inactive	–	–
NC1(C(=O)O)CCc2cc(C(=O)O)ccc21 (centres undefined)	inactive	inactive	inactive	inactive	16.8 µM (active)	inactive	–	inactive	inactive	inactive	inactive	inactive	–	inactive	1.19% (inactive)	inactive	–	–	–
O=c1ccc2c(OCCCCc3ccccc3)c3ccoc3cc2o1	inactive	–	inactive	inactive	inactive	inactive	inactive	inactive	inactive	inactive	inactive	inactive	inactive	inactive	–	inactive	inactive	–	–
CCCCCCCCCCCCCCCCCCOC[C@H](COP(=O)([O-])OCC[N+](C)(C)C)OC	inactive	–	inactive	–	inactive	inactive	inactive	inactive	inactive	inactive	inactive	inactive	–	inactive	0.938% (inactive)	inactive	inactive	inactive	–
O=C(c1ccc2c(c1)OCCO2)N1CCCCC1	inactive	–	inactive	inactive	inactive	inactive	inactive	inactive	–	–	inactive	inactive	inactive	–	-0.312% (inactive)	inactive	–	–	–
O=C1Nc2ccc(I)cc2/C1=C/c1cc(Br)c(O)c(Br)c1	inactive	–	inactive	inactive	–	–	14.1 µM (active) and 9.47 µM (active)	11.2 µM (active)	inactive	–	inactive	–	–	inactive	–	inactive	inactive	–	–
NCCC1CCCC(CCN)N1 (centres undefined)	inactive	–	inactive	inactive	inactive	–	inactive	inactive	inactive	inactive	inactive	inactive	–	inactive	1.19% (inactive)	inactive	inactive	–	–
CCCOC(=O)c1c(-c2ccccc2)nc(CC)c(C(=O)SCC)c1CCC	inactive	14.7 µM (active)	–	inactive	inactive	inactive	inactive	inactive	inactive	inactive	2.91 µM (active)	–	inactive	inactive	1.31% (inactive)	inactive	inactive	–	–
Nc1nc2[nH]c(=O)cnc2c(=O)[nH]1	inactive	inactive	inactive	–	–	inactive	inactive	–	inactive	inactive	inactive	inactive	inactive	inactive	0.312% (inactive)	inactive	inactive	–	–
CC1CNCCN1S(=O)(=O)c1cccc2cnccc12 (centres undefined)	inactive	–	inactive	inactive	inactive	inactive	inactive	inactive	inactive	–	inactive	inactive	inactive	8.2 µM (active)	1.25% (inactive)	inactive	–	–	–
CCCc1c(-c2ccc(O)cc2)nn(-c2ccc(O)cc2)c1-c1ccc(O)cc1	inactive	–	inactive	inactive	inactive	inactive	inactive	–	inactive	inactive	inactive	–	inactive	inactive	2.12% (inactive)	inactive	–	–	–
CCN(CC)CCCCCCCCOC(=O)c1cc(OC)c(OC)c(OC)c1	inactive	18.5 µM (active)	–	inactive	inactive	inactive	inactive	inactive	inactive	inactive	inactive	inactive	–	inactive	1.25% (inactive)	inactive	inactive	–	–
O=C(N[C@@H](Cc1ccccc1)C(=O)CCl)OCc1ccccc1	inactive	–	inactive	inactive	21.2 µM (active)	inactive	inactive	inactive	inactive	inactive	inactive	–	inactive	8.2 µM (active)	-3.75% (inactive)	inactive	inactive	–	–
O=c1[nH]c2cc(Cl)ccc2c(O)c1-c1ccc(Oc2ccccc2)cc1	inactive	–	inactive	inactive	inactive	inactive	inactive	inactive	inactive	inactive	inactive	inactive	inactive	inactive	0.5% (inactive)	inactive	inactive	–	–
C=CCN1CCc2c(cc(O)c(O)c2Br)[C@@H](c2ccccc2)C1	inactive	–	1.85 µM (active)	inactive	inactive	inactive	inactive	44.7 µM (active)	inactive	–	inactive	–	–	inactive	–	inactive	inactive	–	–
O=c1cc(O)cc(/C=C/c2ccc(O)c(O)c2)o1	inactive	–	inactive	inactive	inactive	–	5.32 µM (active)	–	inactive	inactive	inactive	inactive	inactive	inactive	–	inactive	inactive	–	–
O=C(O)C1=CCCNC1	inactive	–	inactive	inactive	inactive	inactive	inactive	–	inactive	inactive	–	inactive	–	inactive	0.875% (inactive)	inactive	inactive	–	–
NC(=O)c1cc[n+](CC2=C(C(=O)O)N3C(=O)[C@@H](NC(=O)[C@@H](c4ccccc4)S(=O)(=O)[O-])[C@H]3SC2)cc1	inactive	–	inactive	inactive	–	inactive	–	–	inactive	inactive	inactive	inactive	inactive	inactive	13.1% (inactive)	inactive	inactive	–	4.47 µM (active)
C[C@@]1(C2CCCC2)Cc2cc(OCC(=O)O)c(Cl)c(Cl)c2C1=O	inactive	–	inactive	inactive	–	inactive	inactive	inactive	inactive	inactive	inactive	inactive	inactive	inactive	1.25% (inactive)	inactive	inactive	–	–
NCC(O)c1ccc(O)c(O)c1 (centres undefined)	inactive	inactive	inactive	inactive	–	2.99 µM (active)	22.4 µM (active) and inactive	–	inactive	inactive	inactive	14.1 µM (active)	inactive	–	–	–	–	–	–
OCC1NCC(O)C(O)C1O (centres undefined)	inactive	–	inactive	inactive	–	inactive	inactive	inactive	inactive	inactive	inactive	inactive	–	inactive	0.938% (inactive)	inactive	inactive	–	–
O=C(O)c1ccccc1Nc1cccc(OCc2ccc3ccccc3n2)c1	inactive	–	inactive	inactive	–	inactive	39.8 µM (active) and inactive	–	inactive	inactive	inactive	–	inactive	inactive	-5.56% (inactive)	inactive	inactive	–	–
O=C(O)c1ccccc1Nc1ccccc1	inactive	–	inactive	inactive	inactive	inactive	inactive	–	inactive	inactive	inactive	inactive	inactive	inactive	-4.31% (inactive)	inactive	inactive	–	–
CNc1cc(NS(=O)(=O)c2ccc(N)cc2)nc(NC)n1	inactive	inactive	inactive	inactive	–	inactive	–	–	inactive	inactive	inactive	inactive	inactive	–	0.25% (inactive)	inactive	inactive	–	–
